# Laboratory results published in PubChem BioAssay (NCATS).
# Inconclusive results are not listed. A call without a number means that no potency is given here. Calls of active or inactive are those of the source. The call rests on the fitted dose curve; in most records, active means well fitted curve in the direction sought with a large enough effect; inconclusive means small, poorly fitted or top-dose-only effect, or another doubt; inactive means no such curve, though single readings can be large; an effect the other way counts as inactive or inconclusive.
# Key:
# [1] = Quantitative High-Throughput drug screen in 47 multiple myeloma cell lines against the NCATS MIPE library collection: PE2_PLB cell viability assay (AID 1919869); further: nearly all actives have a fitted effect of over 35% in size; further: potency means the concentration at half of the fitted maximal effect
# In short: (§1)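 qHTS format: cells plated (500/well), pin-dosed with MIPE 4.0 compounds, kept 48 h at 37 °C. Readout was CellTiter-Glo luminescence, median RLU.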
# [2] = Quantitative High-Throughput drug screen in 47 multiple myeloma cell lines against the NCATS MIPE library collection: PCM6_Riken cell viability assay (AID 1919870); further: nearly all actives have a fitted effect of over 30% in size; further: potency means the concentration at half of the fitted maximal effect
# In short: as §1
# [3] = Quantitative High-Throughput drug screen in 47 multiple myeloma cell lines against the NCATS MIPE library collection: RPMI8226_ATCC cell viability assay (AID 1919871); further: nearly all actives have a fitted effect of over 30% in size; further: potency means the concentration at half of the fitted maximal effect
# In short: as §1
# [4] = Quantitative High-Throughput drug screen in 47 multiple myeloma cell lines against the NCATS MIPE library collection: OPM2_DSMZ cell viability assay (AID 1919872); further: nearly all actives have a fitted effect of over 30% in size; further: potency means the concentration at half of the fitted maximal effect
# In short: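 Luminescent ATP measurement with CellTiter-Glo gives viability, scaled between DMSO-only wells (100%) and media-only wells (0%). Cells, 500 per well, faced library compounds for 48 hours at 37C.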
# [5] = Quantitative High-Throughput drug screen in 47 multiple myeloma cell lines against the NCATS MIPE library collection: KMS11_JCRBsus cell viability assay (AID 1919873); further: nearly all actives have a fitted effect of over 50% in size; further: potency means the concentration at half of the fitted maximal effect
# In short: as §1
# [6] = Quantitative High-Throughput drug screen in 47 multiple myeloma cell lines against the NCATS MIPE library collection: UTMC2_PLB cell viability assay (AID 1919868); details: CellTiter-Glo ATP luminescence, 48 h; viability (% of DMSO control): at 45.8 µM (top of the series); further: nearly all actives have a fitted effect of over 55% in size; further: potency means the concentration at half of the fitted maximal effect
# In short: as §1
# [7] = Quantitative High-Throughput drug screen in 47 multiple myeloma cell lines against the NCATS MIPE library collection: KMS28BM_JCRB cell viability assay (AID 1919874); further: nearly all actives have a fitted effect of over 35% in size; further: potency means the concentration at half of the fitted maximal effect
# In short: as §1
# [8] = biological target: Cytochrome P450 2D6 (Homo sapiens) (UniProt P10635); assay: qHTS for inhibitors of CYP2D6 against the NCATS DSHEA and TCM libraries (AID 1919972); details: CYP2D6 enzymatic inhibition, luminescence qHTS; further: potency means the concentration at half of the fitted maximal effect
# In short: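 CYP2D6 enzyme with pro-luciferin substrate in manufacturer buffer (typically 100 mM KPO4), preincubated 15 min RT with substances (most at 19.5 nM upward); NADPH regeneration system (1x) started 30–45 min RT reaction; P450-Glo luminescence read after 30 min; quinidine as intraplate control.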
# [9] = biological target: Cytochrome P450 2C19 (Homo sapiens) (UniProt P33261); assay: qHTS for inhibitors of CYP2C19 against the NCATS DSHEA and TCM libraries (AID 1919974); details: CYP2C19 enzyme inhibition, luminescence qHTS;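 further: luminescence from luciferin released by CYP2C19 oxidation of a pro-luciferin substrate; potency means the concentration at half of the fitted maximal effect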
# In short: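 Concentration-response screening with isoform-matched pro-luciferin substrates. The CYP reaction was initiated by NADPH regenerating solution and ran 30-45 min in darkness at room temperature.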
# [10] = KB-3-1 P-gp reporter qHTS against the NCATS DSHEA and TCM libraries (AID 1919975)
# In short: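 Cell viability qHTS: 500 KB-3-1 cells/well, substances in titration, ~72 h, 37C; luminescent CellTiter-Glo read.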
# Chain of Cytochrome P450 2C19 (Homo sapiens) (P33261 whole entry, looked up, canonical isoform): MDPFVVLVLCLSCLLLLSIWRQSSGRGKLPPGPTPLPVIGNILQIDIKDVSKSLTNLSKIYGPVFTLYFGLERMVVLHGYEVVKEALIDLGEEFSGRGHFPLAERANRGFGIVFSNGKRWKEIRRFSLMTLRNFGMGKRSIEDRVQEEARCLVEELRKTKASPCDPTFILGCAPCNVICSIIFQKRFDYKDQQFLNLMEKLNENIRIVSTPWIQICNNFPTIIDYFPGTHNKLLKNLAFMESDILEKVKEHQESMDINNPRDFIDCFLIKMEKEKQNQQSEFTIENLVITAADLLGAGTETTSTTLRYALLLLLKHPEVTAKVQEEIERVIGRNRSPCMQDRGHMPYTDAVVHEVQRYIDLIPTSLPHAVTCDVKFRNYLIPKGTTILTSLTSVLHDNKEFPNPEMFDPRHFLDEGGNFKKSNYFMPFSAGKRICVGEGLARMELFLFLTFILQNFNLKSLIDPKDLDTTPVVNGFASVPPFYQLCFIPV
# Chain of Cytochrome P450 2D6 (Homo sapiens) (P10635 whole entry, looked up): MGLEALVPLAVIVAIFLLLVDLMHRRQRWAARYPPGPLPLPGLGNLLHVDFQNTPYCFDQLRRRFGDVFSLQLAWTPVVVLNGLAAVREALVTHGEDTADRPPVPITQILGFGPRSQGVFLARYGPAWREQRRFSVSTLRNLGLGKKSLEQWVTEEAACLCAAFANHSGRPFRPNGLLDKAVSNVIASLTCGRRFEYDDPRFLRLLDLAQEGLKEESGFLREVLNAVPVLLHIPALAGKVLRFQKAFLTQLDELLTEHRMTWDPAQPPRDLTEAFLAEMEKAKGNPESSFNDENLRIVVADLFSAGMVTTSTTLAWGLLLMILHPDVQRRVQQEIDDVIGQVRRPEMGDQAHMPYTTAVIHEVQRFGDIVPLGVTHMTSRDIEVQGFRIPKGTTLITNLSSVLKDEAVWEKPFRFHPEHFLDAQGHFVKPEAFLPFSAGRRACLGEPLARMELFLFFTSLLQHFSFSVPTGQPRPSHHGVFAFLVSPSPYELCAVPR
smiles,measurement,setting,value
CN(C)CCc1ccc(O)cc1,Potency,[1],9.35 µM (active)
same,Potency,[2],inactive
same,Potency,[3],inactive
same,Potency,[4],inactive
same,Potency,[5],inactive
Cc1sc2c(c1C)C(c1ccc(Cl)cc1)=N[C@@H](CC(=O)OC(C)(C)C)c1nnc(C)n1-2,Potency,[6],0.662 µM (active)
same,Potency,[1],1.18 µM (active)
same,Potency,[2],2.96 µM (active)
same,Potency,[5],0.059 µM (active)
same,Potency,[7],0.105 µM (active)
COc1ccc2c(c1OC)CN1CCc3cc4c(cc3C1C2)OCO4 (stereo not drawn),Potency,[6],2.09 µM (active)
same,Potency,[2],16.6 µM (active)
same,Potency,[3],inactive
same,Potency,[4],inactive
same,Potency,[7],inactive
C#CCN(C)[C@H](C)Cc1ccccc1,Potency,[1],inactive
same,Potency,[4],inactive
Cc1cccc(C)c1NC(=O)CN1CCCC1=O,Potency,[1],inactive
same,Potency,[2],inactive
same,Potency,[3],inactive
same,Potency,[4],inactive
same,Potency,[5],inactive
same,Potency,[7],inactive
CC1=C2C[C@@H]3[C@@H](CC=C4C[C@@H](O)CC[C@@]43C)[C@@H]2CC[C@]12O[C@H]1C[C@H](C)CN[C@H]1[C@H]2C,Potency,[1],inactive
same,Potency,[2],inactive
same,Potency,[3],6.62 µM (active)
same,Potency,[4],inactive
same,Potency,[7],inactive
COC1(CS(=O)c2ccccc2)CCN(CCc2c[nH]c3ccc(F)cc23)CC1 (stereo not drawn),Potency,[6],inactive
same,Potency,[2],inactive
same,Potency,[3],7.43 µM (active)
same,Potency,[4],inactive
same,Potency,[7],0.743 µM (active)
COc1ccc(C(CN(C)C)C2(O)CCCCC2)cc1 (stereo not drawn),Potency,[6],inactive
same,Potency,[1],inactive
same,Potency,[3],inactive
same,Potency,[4],inactive
same,Potency,[5],inactive
C[C@@H]1[C@@H](CC(C[C@H]2O[C@@H]3O[C@]4(C)CC[C@@H]5[C@H](C)CC[C@@H]([C@H]2C)[C@@]35OO4)C[S+](=O)([O-])c2ccc(COC(=O)N(C)C)cc2)O[C@@H]2O[C@]3(C)CC[C@H]4[C@H](C)CC[C@@H]1[C@@]24OO3 (stereo partly drawn),Potency,[6],0.187 µM (active)
same,Potency,[1],0.264 µM (active)
same,Potency,[2],0.418 µM (active)
same,Potency,[3],0.296 µM (active)
same,Potency,[5],0.148 µM (active)
same,Potency,[7],0.264 µM (active)
CC(C)=CCOc1c2occc2cc2ccc(=O)oc12,Potency,[8],1.78 µM (active)
same,Potency,[9],12.6 µM (active)
same,outcome,[10],inactive
Fc1ccc(C(OCCN2CCN(CCCc3ccccc3)CC2)c2ccc(F)cc2)cc1,Potency,[1],13.2 µM (active)
same,Potency,[2],10.5 µM (active)
same,Potency,[3],18.7 µM (active)
same,Potency,[4],23.5 µM (active)
same,Potency,[5],11.8 µM (active)
same,Potency,[7],13.2 µM (active)
